In PubChem BioAssay (NCI):
About 83,000 compounds went through this panel and 20% of them were active in at least one assay; those are over-represented in the sample as a whole.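 Negative percent growth values reflect cell death: -40 means 40% of the cells present at the start died, and -100 means all died.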 Calls of active or inactive are those of the source. The calls were made as follows: active = growth percent below 10; inactive = the rest.

Each compound was assayed on HL-60(TB) leukemia (assay: NCI-60 one-dose screen, 48 h (100 = growth as untreated, 0 = no growth, -100 = all killed)). Conditions: 10 µM unless noted.

SMILES	growth
Cc1ccc(/C=C/c2c(C(=O)/C=C/c3ccc(Cl)cc3)c(C)nc3ccccc23)cc1	-8.89% (active)
COc1ccc(-c2cc(-c3cc(-c4ccc(OC)cc4)nc(N)n3)nc(N)n2)cc1	83.6% (inactive)
CN(C)CCCNC(=O)c1cncnc1Nc1ccc(OCc2cccc(F)c2)c(Cl)c1	-60.7% (active)
COC(=O)C(CC(=O)c1ccc(-c2ccccc2)cc1)c1ccccc1 (stereo not given)	15.4% (inactive)
Cc1ccc(-c2nn(C)c(=O)c3noc(-c4ccc(C)cc4)c23)cc1	29.3% (inactive)
COc1cc(C2CC(c3ccc(Nc4ccnc5cc(Cl)ccc45)cc3)=NN2c2ccc(Cl)cc2)cc(OC)c1OC (stereo not given)	40.3% (inactive)
O=C1c2ccccc2C(=O)c2c1cc1c(c2[N+](=O)[O-])OCO1	7.66% (active)
C1=C(Cc2ccccc2)n2cnc3ncnc(c32)S1	75.1% (inactive)
O=C(NN(C(=O)c1ccccc1)c1cccs1)c1ccccc1	101% (inactive)
S=c1ccnc[nH]1	59.3% (inactive)
CN(C)c1ccc(-c2ccc(-c3ccc(C(=N)N)cn3)o2)cc1	-67.3% (active)
O=C(Oc1ccc(CO[N+](=O)[O-])cc1)c1ccccc1	-45.9% (active)
Cc1nc2ccccc2c(/C=C/c2ccc(Cl)cc2)c1C(=O)/C=C/c1ccc(C(F)(F)F)cc1	-37% (active)
Nc1c(C(=O)c2ccccc2)sc2nc(-c3cccs3)ccc12	9.36% (active)
O=C1c2ccccc2C(=O)c2cc(Cn3cc[n+](Cc4ccc5ccccc5c4)c3)ccc21	43% (inactive)
CCOC(=O)C(CNc1ccccc1)C(=O)OCC	101% (inactive)
CNCc1cccc2c1OCCOCCOCCN(C)S(=O)(=O)c1ccc(cc1)-c1cnc(N)c(n1)C(=O)N2	-37% (active)
CCOC(=O)c1nn(C2CCCCO2)c2ccc(NC(=O)Cn3nnc4ccccc43)cc12 (stereo not given)	98.8% (inactive)
c1ccc2c[n+](Cc3ccc4ccccc4n3)ccc2c1	74.3% (inactive)
CCc1cccc(C)c1NC(=O)c1sc2nc3c(cc2c1N)CCCCC3	-10.5% (active)

SMILES	growth
CCOC(=O)c1cn2ncnc(Oc3ccc(NC(=O)NC4CC4)c(F)c3)c2c1C	70.9% (inactive)
Cc1cnc(C(=O)NNc2nc3sc4c(c3c(=O)[nH]2)C(C)CCC4)cn1 (stereo not given)	-30.7% (active)
COc1ccc(/C=C(/C(=O)n2cnnn2)c2cc(OC)c(OC)c(OC)c2)cc1	4.64% (active)
C=CCc1cc(C)ccc1NC(C(=O)NCC(=O)OC)c1ccccc1 (stereo not given)	103% (inactive)
CN1CCN(Cc2ccc(NC(=O)c3nc4ccc5[nH]ncc5c4c4c3CCCC4)cc2C(F)(F)F)CC1	-57.4% (active)
CCN1CCCC1CNC(=O)c1ncc(-c2ccc(C(F)(F)F)cc2)c(NC2CCCCCC2)n1 (stereo not given)	65.9% (inactive)
CCC(c1ccc(O)cc1)C(CC)c1ccc(O)c(F)c1 (stereo not given)	56.1% (inactive)
O=S(=O)(NCCNc1cc(-c2cn(-c3ccccc3)nc2-c2cccc(O)c2)ccn1)c1ccc(C(F)(F)F)cc1	8.76% (active)
CCN1C(=O)N(CC)C2C1NN=c1s/c(=C\c3ccc([N+](=O)[O-])cc3)c(=O)n12 (stereo not given)	-37.9% (active)
O=C(CSc1nnc(Cc2ccccc2Nc2c(Cl)cccc2Cl)n1-c1ccccc1)N1N=C(c2ccc3ccccc3c2)CC1c1ccc(Cl)cc1 (stereo not given)	98% (inactive)
O=C(C[n+]1ccccc1Cl)c1ccc2c(c1)CCCC2	79.2% (inactive)
COc1ccc2c(c1)N(CCO)C1=C(C(=O)OC1)C2c1cc(OC)c(OC)c(OC)c1 (stereo not given)	-16.7% (active)
COc1cc(/C=C/C(=O)c2ccc(-n3cc(CN4CCN(c5cc6c(cc5F)c(=O)c(C(=O)O)cn6C5CC5)CC4)nn3)cc2)cc(OC)c1OC	98.8% (inactive)
O=S(=O)(NCCCNc1nccc(-c2c(-c3ccc(O)cc3)nc3sccn23)n1)c1ccc(F)cc1	-32.3% (active)
COc1cccc2c1C(=O)c1c(O)c3c(c(O)c1C2=O)C[C@@](O)(C(=O)CO)C[C@@H]3O[C@H]1C[C@H](N)[C@@H](O)[C@H](C)O1	3.13% (active)
Clc1cc(Cl)c(OCC#CI)cc1Cl	47.6% (inactive)
COc1ccc2c(c1)C(=O)/C(=C/c1cccc(OCC(=O)c3ccccc3)c1)CC2	46.5% (inactive)
O=C(Nc1nc2ccc(C(=O)N3CCN(/C=C/c4ccccc4)CC3)cc2s1)c1ccc(NCCc2ccccc2)c([N+](=O)[O-])c1	80.5% (inactive)
COc1cc(CCc2cc(NC(=O)c3ccc(N4C[C@@H](C)N[C@@H](C)C4)cc3)n[nH]2)cc(OC)c1	12.5% (inactive)
CNCCCNc1nc2ccccc2c2c(=O)c3cc(OC)ccc3sc12	56.2% (inactive)
